Assay results reported in PubChem BioAssay (Tox21).
“And” between values parts separate entries of the source, which are not always exact repeats. Equal entries are not always repeated. Inconclusive results are not listed. Entries that show only a call come without a potency. The source made the active and inactive calls. Calls follow the shape of the dose curve; as a rule, active = well fitted cell-killing curve with a large enough effect in the repeat runs; inconclusive = weak or mixed curves, or effect the other way; inactive = flat fitted curve, though single readings scatter.

Assay: qHTS assay to identify small molecule agonists of the sonic hedgehog signaling (Shh) pathway - cell viability counter screen (AID 1259366); also: nearly all actives have a fitted effect of over 50% in size
Settings: NIH/3T3 Gli1-Luc viability, CellTiter-Fluor, 24 h; series mostly up to 92.4 µM
From the text: National Center for Advancing Translational Sciences [NCATS]
NIH Chemical Genomics Center [NCGC]
U.S. Environmental Protection Agency [EPA]
National Institutes of Environmental Health Sciences [NIEHS]
National Toxicology Program [NTP]
U.S. Food and Drug Administration [FDA]
The sonic hedgehog (Shh) pathway is essential for normal embryonic development. Dysregulation of the Shh pathway can cause severe developmental defects in organs. Therefore chemicals that interfere with the pathway are potential developmental toxicants. A cell line designated 3T3Gli1-Luc (DMB/OARSA/CFSAN/FDA, Laurel, MD), a NIH/3T3 derived clone containing stably integrated Gli1-Luc reporter is used to detect chemical interference of the Shh pathway, by changes in the expression of the firefly Luc gene under the control of the Gli1 transcriptional response element. This cell line was used to screen Tox21 libraries for identifying and prioritizing the potential developmental toxicants that interfere Shh pathway. The cytotoxicity of the compounds was tested in parallel by measuring the cell viability using CellTiter-Fluor assay system (Promega, Madison, WI) in the same wells.
Tox21 Assay Protocol Summary:
3T3 Gli1-Luc cells were dispensed at 2,000 per well in 5uL of culture medium into white solid bottom 1536-well plates (Greiner Bio-One, Monroe, NC) using a Multidrop Combi (Thermo Scientific, Waltham, MA) dispenser. The assay plates were incubated at 37 C and 5% CO2 for 4hr, and then 23nL of compounds dissolved in DMSO and positive control were transferred using a Pintool station (Wako, San Diego, CA). The assay plates were incubated at 37C and 5% CO2 for 24hr. For viability read, after 23hr of compound treatment, 1uL of CellTiter-Fluor reagent (Promega Corporation, Madison, WI) was added to each well of the assay plates using Flying Reagent Dispenser (FRD, Aurora Discovery, San Diego, CA) and incubated the assay plates at 37C for 1hr. The fluorescence signal was quantified using a ViewLux plate reader (Perkin Elmer, Shelton, CT).
Potency is read from the fitted curve at half-maximal effect.

For `C[n+]1cc2c3c(ccc2c2ccc4cc5c(cc4c21)OCO5)OCO3`, which Potency is on record?
Its Potency is 1.64 µM (active).

With `[Cl][Bi]([Cl])([c]1ccccc1)([c]1ccccc1)[c]1ccccc1` as the molecule, how does the Potency read?
Its Potency is 0.108 µM (active).

For `CCN(CCC#N)c1ccc(N=Nc2c(Cl)cc([N+](=O)[O-])cc2Cl)cc1`, which Potency is on record?
Its Potency is “inactive”.

For `CS(=O)(=O)CCNCc1ccc(-c2ccc3ncnc(Nc4ccc(OCc5cccc(F)c5)c(Cl)c4)c3c2)o1`, which Potency is on record?
The Potency was “inactive”.

For `O=C(OCC(COC(=O)c1ccccc1)(COC(=O)c1ccccc1)COC(=O)c1ccccc1)c1ccccc1`, which Potency is on record?
Its Potency is “inactive”.

Which Potency does the source give for `CCCCCCC[N+](CC)(CC)CCCCc1ccc(Cl)cc1` here?
The Potency was “inactive”.

With `CC(C)(C)C(=O)OCOC(=O)[C@@H]1N2C(=O)[C@@H](NC(=O)[C@H](N)c3ccccc3)[C@H]2SC1(C)C` as the molecule, how does the Potency read?
The Potency was “inactive”.

Which Potency does the source give for `CC(C)(C)CC(C)(C)c1ccc(OCCOCC[N+](C)(C)Cc2ccccc2)cc1` here?
Its Potency is 48.5 µM (active).

With `Cc1onc(-c2ccccc2Cl)c1C(=O)N[C@@H]1C(=O)N2[C@@H]1SC(C)(C)[C@@H]2C(=O)O` as the molecule, how does the Potency read?
Its Potency is “inactive”.

For `CSc1ccc2c(c1)C(N1CCN(C)CC1)Cc1ccccc1S2` (stereo not given), which Potency is on record?
Its Potency is 23.7 µM (active).

Which Potency does the source give for `O=C1c2ccccc2Cc2ccccc21` here?
Its Potency is 6.91 µM (active).

Which Potency does the source give for `O=C(Nc1cccc(C(F)(F)F)c1)c1cc(Br)cc(Br)c1O` here?
The Potency was “inactive”.

For `O=C1CCCc2c1cc1ccc3cccc4ccc2c1c34`, which Potency is on record?
The Potency was “inactive”.

With `CCCCC(CC)COP(=O)(O)OCC(CC)CCCC` (stereo not given) as the molecule, how does the Potency read?
Its Potency is “inactive”.

For `O=C1Cc2cc(CCN3CCN(c4nsc5ccccc45)CC3)c(Cl)cc2N1`, which Potency is on record?
The Potency was 23.7 µM (active).

Which Potency does the source give for `CCCCCCCCCCCC[N+](C)(C)CCCCCCCCCCCC` here?
The Potency was 24.3 µM (active).

With `COc1cc(-c2ccc(N=C=O)c(OC)c2)ccc1N=C=O` as the molecule, how does the Potency read?
Its Potency is “inactive”.

Which Potency does the source give for `Cc1ccc(-n2nc(C(C)(C)C)cc2NC(=O)Nc2ccc(OCCN3CCOCC3)c3ccccc23)cc1` here?
Its Potency is “inactive”.

For `Nc1ccccc1O`, which Potency is on record?
The Potency was 24 µM (active).

For `O=C1C=CC(=O)N1`, which Potency is on record?
Its Potency is 5.59 µM (active).

For `CCc1cc(Cc2cc(CC)cc(C(C)(C)C)c2O)c(O)c(C(C)(C)C)c1`, which Potency is on record?
The Potency was 61.1 µM (active).

With `Oc1cc2ccccc2c2ccccc12` as the molecule, how does the Potency read?
The Potency was 4.33 µM (active).

Which Potency does the source give for `CN(C/C=C/C#CC(C)(C)C)Cc1cccc2ccccc12` here?
The Potency was “inactive”.

With `CCOC(=O)c1nc(C(Cl)(Cl)Cl)n(-c2ccc(Cl)cc2Cl)n1` as the molecule, how does the Potency read?
Its Potency is “inactive”.

Which Potency does the source give for `Cc1cccc(N(C)C(=S)Oc2ccc3c(c2)C2CCC3C2)c1` (stereo not given) here?
The Potency was “inactive”.

With `Cn1cc(C(=O)[C@@H]2CCc3nc[nH]c3C2)c2ccccc21` as the molecule, how does the Potency read?
Its Potency is “inactive”.

For `O=c1[nH]cnc2nc[nH]c12`, which Potency is on record?
The Potency was “inactive”.

Which Potency does the source give for `CC(C)(C)c1ccc(C(=O)O)cc1` here?
The Potency was “inactive”.

For `N/C(=N\N=C\c1ccc(Cl)cc1)N/N=C/c1ccc(Cl)cc1`, which Potency is on record?
The Potency was “inactive”.

Which Potency does the source give for `On1ccccc1=S` here?
The Potency was 1.71 µM (active).

Which Potency does the source give for `CCOC(=O)/C=C(C)/C=C/C=C(C)/C=C/c1c(C)cc(OC)c(C)c1C` here?
The Potency was “inactive”.

Which Potency does the source give for `Cc1nc(-c2ccc3c(c2)CCN(CCC2CCC(NC(=O)/C=C/c4ccc(F)cc4)CC2)CC3)no1` (stereo not given) here?
The Potency was “inactive”.

Which Potency does the source give for `O=C1CCCCCN1SSN1CCCCCC1=O` here?
Its Potency is 19.3 µM (active).

For `Oc1c(Cl)cc(Cl)c2cccnc12`, which Potency is on record?
The Potency was 4.22 µM (active).

With `NC(=NCCCCCCN=C(N)/N=C(\N)Nc1ccc(Cl)cc1)/N=C(\N)Nc1ccc(Cl)cc1` as the molecule, how does the Potency read?
Its Potency is 48.1 µM (active) and 24.8 µM (active) and 54.2 µM (active).

For `C=CC(=O)OCC(CO)(COCC(COC(=O)C=C)(COC(=O)C=C)COC(=O)C=C)COC(=O)C=C`, which Potency is on record?
The Potency was 1.07 µM (active).

Which Potency does the source give for `Fc1ccc([C@@H]2CCNC[C@H]2COc2ccc3c(c2)OCO3)cc1` here?
Its Potency is “inactive”.

With `CCCCN1CCCC[C@H]1C(=O)Nc1c(C)cccc1C` as the molecule, how does the Potency read?
The Potency was “inactive”.

With `CSc1ccc(/C=C2/C(C)=C(CC(=O)O)c3cc(F)ccc32)cc1` as the molecule, how does the Potency read?
Its Potency is “inactive”.

For `CC(C)(C)NC(=O)[C@@H]1C[C@@H]2CCCC[C@@H]2CN1C[C@@H](O)[C@H](Cc1ccccc1)NC(=O)[C@H](CC(N)=O)NC(=O)c1ccc2ccccc2n1`, which Potency is on record?
The Potency was 9.82 µM (active).
